# Records with an inconclusive call do not appear. A call without a number means that no potency is given here. Active and inactive are the calls of the source. Calls come from the whole dose curve.
# Assay: p53 small molecule agonists, cell-based qHTS assay with rat liver microsomes: qHTS cell viability counter screen (AID 1963580); note: nearly all actives have a fitted effect of over 45% in size
# Details: p53RE-bla HCT-116 + rat microsomes, ATP viability, 16 h; series mostly up to 66 µM
# From the text: National Center for Advancing Translational Sciences [NCATS]
# Division of Preclinical Innovation [DPI]
# U.S. Environmental Protection Agency [EPA]
# National Institutes of Environmental Health Sciences [NIEHS]
# National Toxicology Program [NTP]
# U.S. Food and Drug Administration [FDA]
# p53, a tumor suppressor protein, is activated following cellular insult, including DNA damage and other cellular stresses. The activation of p53 regulates cell fate by inducing DNA repair, cell cycle arrest, apoptosis, or cellular senescence. The activation of p53, therefore, is a good indicator of DNA damage and other cellular stresses. The CellSensor p53RE-bla HCT-116 cell line contains a stably integrated beta-lactamase reporter gene under control of the p53 response elements. The activation of the reporter gene under culture conditions can be detected by fluorescence intensity. This cell line was used to screen the Tox21 10K compound library in the condition of presence of rat liver microsomes and to identify agonists that activate the p53 signaling pathway after in vitro metabolic activation (Ooka et al., Archive of Toxicology 96:1975-1987, 2022). The cytotoxicity of the Tox21 compound library against the p53 RE-bla HCT-116 cell line was tested in parallel by measuring the intra cellular ATP content in the same wells.
# Tox21 Assay Protocol Summary:
# The p53RE-bla cells were dispensed at 4,000cells/3ul/well in 1536-well black-clear bottom plates. After the assay plates were incubated at 37 C, 5% CO2 incubator for 5 hours, 23 nL of compounds dissolved in DMSO, positive controls or DMSO only was transferred to the assay plate. Following compound addition, 3 uL of rat liver microsomes (Molecular Toxicology, Boone, NC) at final concentration of 0.5 mg/mL and 1uL of B-Nicotinamide adenine dinucleotide 2'-phosphate (NADPH) at final concentration of 0.5 mg/mL were transferred to the assay plate. The plates were incubated at 37 C for 16 hours. 1 uL of LiveBLAzer detection mixture was added to each well and the plates were incubated at room temperature in the dark for 2 h. Fluorescence intensity at 460 and 530 nm emission and 405 nm excitation were measured by an Envision plate reader. For cell viability readout that measures cytotoxicity, 4 ul/well of CellTiter-Glo reagent was added into the assay plates using a Flying Reagent Dispenser. After 30 min incubation at room temperature, the luminescence intensity in the plates was measured using a ViewLux plate reader.
row,SMILES,Potency
1,OCCOCCOCCO,inactive
2,Cc1ccc(C(=O)O)o1,inactive
3,CCOC(=O)c1ccc(O)cc1,inactive
4,CC1(C)O[C@@H]2C[C@H]3[C@@H]4CCC5=CC(=O)C=C[C@]5(C)[C@@]4(F)[C@@H](O)C[C@]3(C)[C@]2(C(=O)CO)O1,inactive
5,CCCCC/C=C\C/C=C\CCCCCCCC(=O)O,inactive
6,OC[C@H]1O[C@@H](Oc2ccc(O)cc2)[C@H](O)[C@@H](O)[C@@H]1O,inactive
7,CCNc1ccccc1,inactive
8,CCN(CC)CCOC(=O)c1ccc(N)cc1,inactive
9,Brc1cc(Oc2cc(Br)c(Br)c(Br)c2Br)c(Br)c(Br)c1Br,inactive
10,Cc1cc(=O)n(-c2ccccc2)n1C,inactive
11,C#CC1(O)CC[C@H]2[C@@H]3CCC4=CCCC[C@@H]4[C@H]3CC[C@@]21C (stereo not given in full),inactive
12,CC(C)(Oc1ccc(Cl)cc1)C(=O)O,inactive
13,Nc1ccc(Nc2ccccc2)cc1,inactive
14,CC(=O)[C@H]1CC[C@H]2[C@@H]3CC=C4C[C@@H](O)CC[C@]4(C)[C@H]3CC[C@]12C,inactive
15,CCC(=O)/C=C/C1C(C)=CCCC1(C)C (stereo not given),inactive
16,CC1(C)CC(N=C=O)CC(C)(CN=C=O)C1 (stereo not given),inactive
17,CCCCOC(=O)COc1ccc(Cl)cc1Cl,inactive
18,CCCCCCCCCCCCCCCCO,inactive
19,Cc1ccc(S(=O)(=O)O)cc1,inactive
20,CC(O)CO (stereo not given),inactive

row,SMILES,Potency
1,CC(=O)c1ccc(O)cc1,inactive
2,CC(COc1ccccc1)N(CCCl)Cc1ccccc1 (stereo not given),inactive
3,CC(=O)CC(C)(C)O,inactive
4,CCN(CC)C(=O)c1cccc(C)c1,inactive
5,C[C@]12CC[C@@H]3c4ccc(O)cc4CC[C@H]3[C@@H]1C[C@@H](O)[C@@H]2O,inactive
6,CC(=O)Nc1ccc(C(=O)O)cc1,inactive
7,NC(=O)c1cccnc1,inactive
8,C=CC(=O)OCCOCCOCCOCCOC(=O)C=C,inactive
9,CCc1cc(C(N)=S)ccn1,inactive
10,CCCCNC(=O)NS(=O)(=O)c1ccc(C)cc1,inactive
11,NC(=O)c1ncn([C@@H]2O[C@H](CO)[C@@H](O)[C@H]2O)n1,inactive
12,C=C[C@@]1(C)CC(=O)[C@]2(O)[C@@]3(C)[C@@H](O)CCC(C)(C)[C@@H]3[C@H](O)[C@H](OC(C)=O)[C@@]2(C)O1,inactive
13,CCOC(=O)C1OC1c1ccccc1 (stereo not given),inactive
14,CC1=CC(C)(C)Nc2ccccc21,inactive
15,Nc1cccc(C(F)(F)F)c1,inactive
16,NC(=O)/N=N/C(N)=O,inactive
17,O=S(=O)(O)NC1CCCCC1,inactive
18,CCCCCCCCC,inactive
19,COc1cc([C@H]2Oc3cc([C@H]4Oc5cc(O)cc(O)c5C(=O)[C@@H]4O)ccc3O[C@@H]2CO)ccc1O,inactive
20,NC1CCCCC1,inactive

# Reference: PubChem BioAssay (Tox21)
